From PubChem BioAssay AID1159580 (chemical genetic matrix, 2015)
Out of some 5,500 compounds screened, about 2,000 (36%) were called active. Roughly 18% stayed inconclusive and do not appear here. Rule as the data show it: active = normalized growth mostly below about 0.91 (no sharp cut-off); inconclusive = no clear call, values can overlap the other calls; inactive = mostly above about 0.92. The list shows a part of the results.

Assay: chemical genetic growth profiling, strain panel (AID 1159580);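 also: tested at 20 µM; growth read once vehicle control cultures reached saturation at 30 °C; 1 = growth at the plate median or of vehicle wells; lower values mean less growth of the strain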
Conditions: growth OD
[1] = S. cerevisiae deletion strains, locus YHR030C, strain SLT2, hits give low values
[2] = S. cerevisiae deletion strains, locus YJL095W, strain BCK1, hits give low values
[3] = S. cerevisiae deletion strains, locus YJR075W, strain HOC1, hits give low values
[4] = S. cerevisiae deletion strains, locus YMR307W, strain GAS1, hits give low values

Measured: normalized growth

CCCCCCCCCCCCCCCC(=O)OCC(O)[C@H]1OC(=O)C(O)=C1O (stereo not given in full)
active: [1] 0.804 | S. cerevisiae deletion strains, locus YHR079C, strain IRE1, hits give low values 0.83 | [2] 0.823 | S. cerevisiae deletion strains, locus YJR066W, strain TOR1, hits give low values 0.777 | S. cerevisiae deletion strains, locus YLR113W, strain HOG1, hits give low values 0.724 | S. cerevisiae deletion strains, locus YNL183C, strain NPR1, hits give low values 0.703 | S. cerevisiae deletion strains, locus YOR231W, strain MKK1, hits give low values 0.834 | S. cerevisiae deletion strains, locus YPL256C, strain CLN2, hits give low values 0.763

O=[N+]([O-])c1ccc(CSc2ncnc3c2ncn3[C@@H]2O[C@H](CO)[C@H](O)C2O)cc1 (stereo not given in full)
inactive: S. cerevisiae deletion strains, locus YAL013W, strain DEP1, hits give low values 1.01 | S. cerevisiae deletion strains, locus YAL040C, strain CLN3, hits give low values 1.01 | S. cerevisiae deletion strains, locus YCL061C, strain MRC1 (second series), hits give low values 1.01 | S. cerevisiae deletion strains, locus YDR363W, strain ESC2, hits give low values 1.01 | S. cerevisiae deletion strains, locus YER002W, strain NOP16, hits give low values 0.997 | [3] 1.01 | [4] 0.996 | S. cerevisiae deletion strains, locus YNL175C, strain NOP13, hits give low values 1.01 | S. cerevisiae deletion strains, locus YNL197C, strain WHI3, hits give low values 1.01 | S. cerevisiae deletion strains, locus YNL224C, strain SQS1, hits give low values 1 | S. cerevisiae deletion strains, locus YNL322C, strain KRE1, hits give low values 1.01 | S. cerevisiae deletion strains, locus YOR083W, strain WHI5 (second series), hits give low values 0.992 | S. cerevisiae deletion strains, locus YPL055C, strain LGE1, hits give low values 1.01 | S. cerevisiae deletion strains, locus YPL241C, strain CIN2, hits give low values 1.01

CC1(C)C(O)CC(O)C2(C)C1CC(=O)C1(C)C2CCC2(C)C(C(=O)O)OC(=O)C3OC321 (stereo not given)
inactive: S. cerevisiae deletion strains, locus YBR021W, strain FUR4, hits give low values 1.01 | S. cerevisiae deletion strains, locus YBR229C, strain ROT2, hits give low values 1.01 | S. cerevisiae deletion strains, locus YCL029C, strain bik1, hits give low values 0.996 | S. cerevisiae deletion strains, locus YDL035C, strain GPR1, hits give low values 1.01 | S. cerevisiae deletion strains, locus YDL074C, strain BRE1, hits give low values 1 | S. cerevisiae deletion strains, locus YDL101C, strain DUN1, hits give low values 1.01 | S. cerevisiae deletion strains, locus YDL185W, strain tfp1, hits give low values 0.984 | S. cerevisiae deletion strains, locus YDL192W, strain arf1, hits give low values 1 | S. cerevisiae deletion strains, locus YDR101C, strain arx1, hits give low values 1 | S. cerevisiae deletion strains, locus YDR150W, strain NUM1, hits give low values 1.02 | S. cerevisiae deletion strains, locus YDR162C, strain NBP2, hits give low values 1.03 | S. cerevisiae deletion strains, locus YDR318W, strain mcm21, hits give low values 1 | S. cerevisiae deletion strains, locus YDR388W, hits give low values 1 | S. cerevisiae deletion strains, locus YDR502C, strain sam2, hits give low values 1.02 | S. cerevisiae deletion strains, locus YEL061C, strain CIN8, hits give low values 1 | S. cerevisiae deletion strains, locus YER110C, hits give low values 0.995 | S. cerevisiae deletion strains, locus YER155C, strain BEM2, hits give low values 1.01 | S. cerevisiae deletion strains, locus YER167W, strain BCK2, hits give low values 1.01 | S. cerevisiae deletion strains, locus YGL078C, strain dbp3, hits give low values 0.996 | S. cerevisiae deletion strains, locus YGL086W, strain mad1, hits give low values 1.01 | S. cerevisiae deletion strains, locus YGL248W, strain PDE1, hits give low values 1.01 | S. cerevisiae deletion strains, locus YGR135W, strain pre9, hits give low values 1.01 | S. cerevisiae deletion strains, locus YGR229C, strain SMI1, hits give low values 1.01 | S. cerevisiae deletion strains, locus YGR252W, strain gcn5, hits give low values 0.974 | [1] 1.01 | S. cerevisiae deletion strains, locus YHR079C, strain IRE1 (second series), hits give low values 0.994 | S. cerevisiae deletion strains, locus YHR094C, strain hxt1, hits give low values 1.01 | S. cerevisiae deletion strains, locus YHR129C, strain ARP1, hits give low values 1.01 | S. cerevisiae deletion strains, locus YHR200W, strain rpn10, hits give low values 1 | S. cerevisiae deletion strains, locus YIL066C, strain RNR3, hits give low values 1.02 | S. cerevisiae deletion strains, locus YIL073C, strain SPO22, hits give low values 1.03 | S. cerevisiae deletion strains, locus YIL125W, strain kgd1, hits give low values 0.994 | S. cerevisiae deletion strains, locus YIR030C, strain dcg1, hits give low values 0.999 | [2] 1.02 | S. cerevisiae deletion strains, locus YJL134W, strain LCB3, hits give low values 1.01 | S. cerevisiae deletion strains, locus YJL168C, strain set2, hits give low values 0.985 | S. cerevisiae deletion strains, locus YJL187C, strain SWE1 (second series), hits give low values 1.01 | S. cerevisiae deletion strains, locus YJR043C, strain POL32, hits give low values 1.02 | [3] 1.01 | S. cerevisiae deletion strains, locus YKL009W, strain mrt4, hits give low values 0.986 | S. cerevisiae deletion strains, locus YKL068W, hits give low values 1 | S. cerevisiae deletion strains, locus YKL085W, strain MDH1 (second series), hits give low values 1 | S. cerevisiae deletion strains, locus YKL085W, strain MDH1, hits give low values 1 | S. cerevisiae deletion strains, locus YKR001C, strain vps1, hits give low values 0.99 | S. cerevisiae deletion strains, locus YLR039C, strain RIC1, hits give low values 1.03 | S. cerevisiae deletion strains, locus YLR058C, strain SHM2, hits give low values 1.01 | S. cerevisiae deletion strains, locus YLR102C, strain apc9, hits give low values 0.998 | S. cerevisiae deletion strains, locus YLR262C, strain YPT6, hits give low values 1 | S. cerevisiae deletion strains, locus YLR268W, strain sec22, hits give low values 1.01 | S. cerevisiae deletion strains, locus YLR330W, strain CHS5, hits give low values 1.01 | S. cerevisiae deletion strains, locus YLR342W, strain FKS1 (second series), hits give low values 1 | S. cerevisiae deletion strains, locus YLR371W, strain rom2, hits give low values 1.01 | S. cerevisiae deletion strains, locus YLR418C, strain cdc73, hits give low values 1 | S. cerevisiae deletion strains, locus YML016C, strain PPZ1, hits give low values 1.01 | S. cerevisiae deletion strains, locus YML032C, strain rad52, hits give low values 1.01 | S. cerevisiae deletion strains, locus YML124C, strain tub3, hits give low values 1 | S. cerevisiae deletion strains, locus YMR078C, strain ctf18, hits give low values 0.984 | S. cerevisiae deletion strains, locus YMR223W, strain ubp8, hits give low values 1.01 | S. cerevisiae deletion strains, locus YMR263W, strain SAP30, hits give low values 1.01 | [4] 0.99 | S. cerevisiae deletion strains, locus YNL067W, strain RPL9B, hits give low values 1.02 | S. cerevisiae deletion strains, locus YNL128W, strain TEP1, hits give low values 1.02 | S. cerevisiae deletion strains, locus YNL153C, strain GIM3, hits give low values 1.01 | S. cerevisiae deletion strains, locus YNL233W, strain BNI4, hits give low values 1 | S. cerevisiae deletion strains, locus YNL250W, strain rad50, hits give low values 0.999 | S. cerevisiae deletion strains, locus YNL271C, strain bni1, hits give low values 0.993 | S. cerevisiae deletion strains, locus YNL298W, strain CLA4, hits give low values 1.01 | S. cerevisiae deletion strains, locus YNL307C, strain MCK1, hits give low values 1 | S. cerevisiae deletion strains, locus YNR052C, strain pop2, hits give low values 0.994 | S. cerevisiae deletion strains, locus YOL012C, strain htz1 0.868 | S. cerevisiae deletion strains, locus YOL147C, strain pex11, hits give low values 0.993 | S. cerevisiae deletion strains, locus YOR061W, strain CKA2, hits give low values 1.01 | S. cerevisiae deletion strains, locus YOR069W, strain VPS5, hits give low values 1.01 | S. cerevisiae deletion strains, locus YOR136W, strain idh2, hits give low values 0.997 | S. cerevisiae deletion strains, locus YOR144C, strain elg1, hits give low values 0.992 | S. cerevisiae deletion strains, locus YOR184W, strain ser1, hits give low values 1.03 | S. cerevisiae deletion strains, locus YOR316C, strain cot1, hits give low values 0.995 | S. cerevisiae deletion strains, locus YPR119W, strain clb2, hits give low values 0.989 | S. cerevisiae deletion strains, locus YPR141C, strain kar3, hits give low values 0.999 | S. cerevisiae deletion strains, locus YPR163C, strain tif3, hits give low values 1.01 | S. cerevisiae deletion strains, locus YPR167C, strain met16, hits give low values 0.997 | S. cerevisiae deletion strains, strain wtn01, hits give low values 0.981 | S. cerevisiae strains, strain wild type, hits give low values 1.01
